# ROMK mod: ROMK potassium channel modulators, primary screen, cell-based, thallium flux, MLSMR library | ATP-sensitive inward rectifier potassium channel 1 (Homo sapiens), P48048 | hit rate 2% among 130,000 | Tet-inducible ROMK, thallium flux fluorescence; actives lie on both sides | B-score at 10 µM | AID 1918, 2009;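 active = signal ratio slope over the read window, or its plate-corrected B-score, at least 3 SD from the plate mean, either direction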;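 note: B-score of the F/F0 ratio slope over 7 to 12 s after thallium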
# Target sequence (P48048 whole entry, looked up): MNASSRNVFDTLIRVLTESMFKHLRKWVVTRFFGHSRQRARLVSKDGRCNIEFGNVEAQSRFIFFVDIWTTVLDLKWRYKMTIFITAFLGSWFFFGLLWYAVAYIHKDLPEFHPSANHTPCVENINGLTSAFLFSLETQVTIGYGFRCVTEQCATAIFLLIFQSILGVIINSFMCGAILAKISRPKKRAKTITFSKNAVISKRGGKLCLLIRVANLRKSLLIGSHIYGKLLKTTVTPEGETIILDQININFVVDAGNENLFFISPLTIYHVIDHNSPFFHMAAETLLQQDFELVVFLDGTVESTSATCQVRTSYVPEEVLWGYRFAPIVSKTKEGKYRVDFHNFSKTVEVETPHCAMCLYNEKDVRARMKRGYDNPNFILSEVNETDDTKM
# Arbovirus inh: antivirals against arbovirus infection, primary screen, cell-based, full library, 10K replicate subset | arbovirus infection cell-based antiviral screen | inhibition, % at 10 µM | AID 1251, 2008 | hit rate 0.37% among 200,000; in the data active = inhibition above about 30%
# HSV augment: enhancers of HSV replication in host cells, fold increase, host cell viability. HSV replication augmentation in cells. maximum fold increase. hit rate 0.005% among 220,000. AID 1956, 2009; in the data active = maximum fold increase above about 1.5; inconclusive = no clear call, values can overlap the other calls; tested in PC3 cells
# Calpain2 inh: inhibitors of pig calpain II, primary screen, biochemical, fluorogenic peptide substrate, 1536-well | hit rate 0.37% among 220,000 | purified calpain II, 30 min | AID 1236, 2008 | inhibition, % at 16 µM;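 active = inhibition above about 50%, limit read from the data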
# Efa HMGR inh: inhibitors of E. faecalis class II HMGR, primary screen, biochemical, Enterococcus faecalis; HMG-CoA reductase (Enterococcus faecalis, mvaE); purified E. faecalis HMGR, NADPH absorbance 340 nm kinetic; inhibition, % at 10 µM; hit rate 0.41% among 190,000;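 active = inhibition above a set limit, the median over all tested compounds plus 3 SD, cut at about 9.5% in these data; inconclusive = no clear call, values can overlap the other calls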;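 note: enzyme runs in reverse so mevalonate oxidation gives rising NADPH absorbance; 0% = complete reaction with DMSO and 100% = background rate lacking mevalonate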
# ROMK hit retest: ROMK channel modulator hit retest, confirmation, cell-based, thallium flux, duplicate, resupplied hits | normalized thallium flux (F/F0 slope) at 10 µM | shares compounds with ROMK mod | hit rate 54% among 3,000 | fluorescence ratio; stronger effect = lower value;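 active = Flux at 10 µM at least 3 SD below or above vehicle control mean in one or both replicates; inconclusive = no clear call, values can overlap the other calls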
# Starred values were filed as active, the others as inactive; i = inactive; ? = inconclusive; / = no result shown. In the library only some 2.1% were active in any assay of this set; here they are far more common.
SMILES,ROMK mod,Arbovirus inh,HSV augment,Calpain2 inh,Efa HMGR inh,ROMK hit retest
COc1ccc(OC)c(NC(=O)c2cccnc2Sc2ccccc2)c1,0.0153,5.3,i,19.2,-3.2,/
COc1ccc(OC)c(NC(=O)c2cccc(S(=O)(=O)N(Cc3ccccc3)c3ccccc3OC)c2)c1,/,-1.3,i,-7.8,-3.6,0.078
Cc1nnc(Sc2cc(NCCCO)c([N+](=O)[O-])c3nonc23)s1,0.227,-11.3,i,31.6,0.6,/
O=C1c2ccccc2C(=O)N1CCCCSc1nc2ccccc2c(=O)n1CCCN1CCOCC1,-3*,21.1,i,11.2,2.5,0.0536*
COC(=O)N/N=C/c1ccc(-c2ccc(C)c(Cl)c2)o1,/,-0.9,i,18.4,-2.0,/
COc1cccc(N2CCN(c3ncnc4c3[nH]c3ccc(F)cc34)CC2C)c1 (configuration not stated),-2.95*,-46.6,i,-21.3,-3.7,0.057*
COC(=O)COc1ccc(-c2ccc(F)cc2)cc1C=O,4.67*,1.9,i,18.6,-4.2,?
CCN(CC)S(=O)(=O)c1ccc(NC(=O)COC(=O)CNS(=O)(=O)/C=C/c2ccccc2)cc1,-0.51,1.7,i,10.6,-1.6,/
O/N=C/c1cc(Br)cc(Br)c1OCc1ccccc1,0.852,-7.9,i,43.1,-1.7,/
CCn1c(SCc2nc(-c3ccccc3)no2)nnc1-c1cccs1,-0.0867,8.0,i,-14.2,-6.9,/
Cc1cn2c(N)c(C=C3C=C(Cl)C(=O)C(Cl)=C3)c(=O)nc2s1,-6.15*,-11.2,?,-2.8,0.6,0.025*
O=C(CN1C(=O)/C(=C2\SC(=S)N(C3CCS(=O)(=O)C3)C2=O)c2ccccc21)Nc1ccccc1 (configuration not stated),/,20.0,i,47.9,-8.4,/
N#Cc1nc(N2CCCC2)nc(N2CCCC2)n1,-3.45*,-3.2,i,10.2,-6.1,0.0633*
CN(CC1CCOCC1)C(=O)CC1C(=O)NCCN1C/C=C/c1ccccc1 (configuration not stated),1.82,3.9,i,-36.1,-0.5,/
CCc1ccc(OCC(=O)c2c(O)c3ccccc3oc2=O)cc1,0.648,11.1,i,-31.8,-4.9,/
O=C(CCl)c1ccc2c(c1)CCN2C(=O)C1CCCCC1,/,7.7,/,-55.9,-1.8,/
Cc1nn(CC(O)COc2ccc3c(c2)CCC3)c(C)c1C (configuration not stated),-3.7*,9.8,i,7.1,1.6,0.0663*
CS(=O)(=O)N1CCc2cc(C(=O)N3CCCCC3)ccc21,-0.0312,2.1,i,21.4,-0.8,/
CCCc1c(C(=O)NNc2cccc(Cl)c2)cnn1-c1ccccc1,/,/,i,17.5,/,/
O=C(CSc1ccc(Cl)cc1)Nc1ccc(-c2nc3ccccc3[nH]2)cc1,/,-13.8,i,-33.6,0.2,/
COc1ccc(CC(=O)NNC(=S)NCC2CC2)cc1OC,0.661,/,i,-29.8,/,/
NC(=O)[C@H]1CC2(CC(c3cccc(NC(=O)[C@H]4CCC(=O)N4)c3)=NO2)CN1C(=O)c1cc([N+](=O)[O-])cc([N+](=O)[O-])c1 (some centres not stated),/,/,i,-19.4,/,/
COc1ccc(NC(=O)C2CCC(CNc3c(N4CCCCC4)c(=O)c3=O)CC2)cc1OC (configuration not stated),/,-3.3,i,-13.8,5.1,/
CCOC(=O)CSC1=NC(=O)/C(=C\c2ccc(OC(C)=O)cc2)S1,/,-3.0,i,23.9,-4.0,0.0401*
O=C(OCc1ccccc1)N1CCCC1/C=C/CN1CCOCC1 (configuration not stated),0.835,11.1,i,-3.8,-9.5,/
SMILES,ROMK mod,Arbovirus inh,HSV augment,Calpain2 inh,Efa HMGR inh,ROMK hit retest
COCCN(C(=O)C1CCCC1)c1c(N)n(Cc2ccccc2)c(=O)[nH]c1=O,0.457,1.4,i,11.4,-5.8,/
CCOc1ccc(C(C)=O)cc1NC(=O)/C=C\C(=O)O,/,4.6,i,-3.7,-0.9,/
CN(C)C(/C=C/Nc1ccc(Br)cc1)=C(C#N)C#N,/,0.3,i,13.8,-3.2,/
Cc1ccc(OC(=S)Nc2ccc(O)cc2)cc1,-5.13*,-9.6,i,26.4,-5.1,0.0428*
CC1(C)CC(=O)c2c(O)c(-c3ccccc3)c(=O)n(-c3ccccc3)c2C1,-0.151,3.4,i,-6.2,0.4,/
Cc1cccc(N=C2NC(=O)/C(=C/c3cccn3C)S2)c1C,/,/,/,-9.7,/,/
CCN1CCN(c2c(/C=C3\SC(=S)N(Cc4ccco4)C3=O)c(C)c(C#N)c(=O)n2C)CC1,/,/,?,-56.4,/,0.0483*
Cc1ccc(NC(=O)COc2ccccc2CNC(C)(C)CC(C)(C)C)cc1,-3.58*,-41.5,i,1.3,-1.4,0.05*
Cc1ccc(NC(=O)c2cc(-c3ccccc3)nn2-c2ccccc2)cc1,0.758,6.1,i,3.3,3.2,/
CC(C)C(c1nnnn1Cc1ccc(F)cc1)N1CCN(Cc2ccc3c(c2)OCO3)CC1 (configuration not stated),-2.34*,-2.3,i,15.7,-6.1,0.0544*
CC(=O)NC12CC3CC(C1)CC(C(=O)OCC(=O)NC(=O)c1cccn1C)(C3)C2,-0.344,7.0,i,-3.9,-4.5,/
O=C(Nc1ccc(N2CCOCC2)cc1)C1CC(O)CN1S(=O)(=O)c1ccc(Cl)cc1 (configuration not stated),3.52,0.7,i,-14.1,1.0,/
CC1=Nc2cc(C(=O)NCCCOC(C)C)ccc2Sc2ccccc21,2.9*,-8.7,i,-24.2,-4.3,0.091
N#C/C(=C/c1ccncc1)c1nc2ccccc2s1,-3.47*,10.4,?,14.6,-0.5,0.0529*
Oc1[nH]c2ccccc2c1C1=NCCCCC1,-0.0414,-6.9,i,29.7,-1.7,/
CCCCCOc1ccc(Br)cc1CSC(=N)N,/,-42.6,i,22.3,-1.6,0.0421*
CCCCNC(=O)c1ccccc1Cl,/,-3.3,i,-13.0,-0.4,/
Cc1c(NC(=O)CN2C(=O)NC(C)(c3ccccc3)C2=O)c(=O)n(-c2ccccc2)n1C (configuration not stated),0.37,-6.1,i,15.5,0.5,/
Cc1cc(F)ccc1N1CCC(N2CCN(CCC(C)C)C(CCO)C2)CC1 (configuration not stated),-2.78*,-8.7,i,15.1,-6.1,0.0578*
CC(C)CC(C(=O)NC1CCCC1)N(Cc1ccc2c(c1)OCO2)C(=O)c1snc(C(N)=O)c1N (configuration not stated),-0.675,-17.0,i,-33.5,0.9,/
COc1ccc(CCNc2oc(COc3ccccc3Cl)nc2C#N)cc1OC,/,17.3,i,10.0,-2.9,0.0668*
CCC(Oc1ccccc1)C(=O)Nc1ncc([N+](=O)[O-])s1 (configuration not stated),-0.584,19.9,i,-30.4,2.5,/
N#Cc1c(N)nc(SCc2ccncc2)c(C#N)c1-c1cccs1,/,-3.9,i,-38.1,-3.7,/
Cc1cc(C(=O)COc2ccc(F)cc2Br)c(C)n1C,-1.86*,8.5,i,1.3,9.6*,?
O=C(O)CCCNc1c(C(=O)Nc2ccc(Cl)cc2)cc([N+](=O)[O-])cc1[N+](=O)[O-],0.374,20.4,i,10.4,-5.8,/
CC(C)C(c1nnnn1Cc1ccc(F)cc1)N1CCN(C2CCCCC2)CC1 (configuration not stated),-4.95*,-1.3,i,-15.2,0.0,0.0607*

# Assay outcomes (PubChem BioAssay)
